# Reference: PubChem BioAssay (NCI)
# About 79,000 compounds went through this panel and 15% of them were active in at least one assay; those are over-represented in the sample as a whole. Unmarked numbers belong to inactive results. The source made the active and inactive calls. No stated cut-off is given here; in the data, active means growth inhibition above about 70%; inactive means the rest.
# Experiments:
# [1] = NCI Yeast Anticancer Drug Screen. Data for the rad50 strain (AID 155);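 further: 0% = growth of vehicle-only cultures of the same strain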; settings: S. cerevisiae rad50 strain growth inhibition, active compounds read high
# Outline: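 Vehicle-treated cultures provide the reference for the growth inhibition reported for compound-exposed, repair-deficient yeast.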
# [2] = NCI Yeast Anticancer Drug Screen. Data for the mec2-1 strain (AID 157); settings: S. cerevisiae mec2-1 strain, active compounds read high
# Outline: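 mec2-1 yeast strain, carrying an alteration in DNA damage repair or cell cycle control, was exposed to compounds; growth inhibition was measured relative to vehicle-treated controls.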
# [3] = NCI Yeast Anticancer Drug Screen. Data for the sgs1 mgt1 strain (AID 161);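 further: 0% = growth of cultures given vehicle only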; settings: S. cerevisiae sgs1 mgt1 strain, active compounds read high
# Outline: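 This yeast growth screen uses a strain with defined DNA-repair lesions; compound-treated growth is compared with vehicle-treated growth.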
# [4] = NCI Yeast Anticancer Drug Screen. Data for the cln2 rad14 strain (AID 165);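 further: 0% = growth equal to vehicle treated cultures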; settings: S. cerevisiae cln2 rad14 strain, active compounds read high
# Outline: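 Yeast carrying cln2 and rad14 alterations (cell cycle control and DNA damage repair) were exposed to compounds. Growth inhibition was measured against vehicle-treated controls.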
# [5] = NCI Yeast Anticancer Drug Screen. Data for the bub3 strain (AID 167); settings: S. cerevisiae bub3 mutant strain, active compounds read high
# Outline: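 Mutant yeast screening strain plus compound; vehicle-treated cultures serve as the 0% inhibition reference.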
# [6] = NCI Yeast Anticancer Drug Screen. Data for the mlh1 rad18 strain (AID 175); settings: S. cerevisiae mlh1 rad18 strain growth inhibition, active compounds read high
# Outline: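 Growth inhibition of the yeast strain was measured after compound exposure and expressed relative to vehicle-treated controls. The strain carries defined defects in DNA damage repair.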
# [7] = at 5.0 µM (retest, dose inferred, filed as 0.5)
# [8] = at 50.0 µM (retest, dose inferred, filed as 5.0)
SMILES,"growth inhibition [1, 7]","growth inhibition [1, 8]",growth inhibition ([1]; at 50.0 µM),"growth inhibition [2, 7]","growth inhibition [2, 8]",growth inhibition ([2]; at 50.0 µM),"growth inhibition [3, 7]","growth inhibition [3, 8]",growth inhibition ([3]; at 50.0 µM),"growth inhibition [4, 7] [%]","growth inhibition [4, 8]",growth inhibition ([4]; at 50.0 µM),"growth inhibition [5, 7]","growth inhibition [5, 8]",growth inhibition ([5]; at 50.0 µM),"growth inhibition [6, 7]","growth inhibition [6, 8]",growth inhibition ([6]; at 50.0 µM)
CCCCCCCCCCCCCCCCCC1=NCCN1,6%,98% (active),54%,-4%,98% (active),99.3% (active),1%,98% (active),42%,1,99% (active),98% (active),8%,98% (active),99.3% (active),-1%,97% (active),99.2% (active)
CC(C)CCOc1ccc(/C=C\C(=O)O)cc1,3%,30%,61.1%,-2%,41%,81.5% (active),-3%,38%,30.1%,-1,87% (active),93.9% (active),1%,54%,71% (active),6%,43%,75% (active)
COC1CC(OC(=O)c2ccccc2)C(OC(=O)c2ccccc2)C(C)O1 (stereo not given),-5%,-4%,9.1%,-2%,-2%,6.1%,-2%,-1%,7.75%,-4,-12%,-16.4%,44%,64%,83.9% (active),-1%,2%,1.9%
Cc1c(N=Nc2cccc(F)c2)c(-c2ccccc2)nn1C(N)=S,14%,97% (active),99.2% (active),1%,98% (active),99.4% (active),3%,99% (active),99.4% (active),-5,96% (active),99.1% (active),1%,97% (active),99.5% (active),0%,98% (active),99.2% (active)
O=S1OCCS1 (stereo not given),10%,87% (active),98.8% (active),4%,90% (active),99% (active),11%,87% (active),98.5% (active),-3,74% (active),97.4% (active),-1%,92% (active),99.2% (active),7%,95% (active),98.7% (active)
CCOC(=O)C(Cc1cc(I)c(Oc2ccc(OC)cc2)c(I)c1)NC(C)=O (stereo not given),36%,92% (active),86.8% (active),28%,96% (active),83.2% (active),41%,97% (active),69%,23,95% (active),89.3% (active),39%,96% (active),87.9% (active),38%,95% (active),87.8% (active)
NCC(O)CSc1ccc(Cl)c(Cl)c1 (stereo not given),2%,11%,8.95%,-2%,-4%,14.2%,1%,16%,18.8%,5,9%,74.8% (active),3%,3%,17.2%,4%,7%,11.4%
COC(=O)CCC(=O)c1ccc2c(c1)CC1(Cc3ccccc3C1)C2,20%,29%,14.4%,24%,21%,3.85%,24%,46%,15.3%,14,8%,17.6%,25%,44%,41.4%,29%,30%,12.1%
COc1ccc(CSC(=S)Nc2ccc(SC)c(Cl)c2)cc1,50%,90% (active),96.4% (active),23%,96% (active),98.1% (active),62%,94% (active),97% (active),-10,88% (active),94.5% (active),16%,97% (active),97% (active),65%,94% (active),97.9% (active)
N#C/C(=C/c1ccc([N+](=O)[O-])o1)c1ccccc1,-6%,-7%,75.8% (active),-19%,-7%,-20.1%,-6%,-1%,27.9%,12,23%,32.8%,-4%,-2%,-13.7%,-21%,21%,5.9%
O=C(Oc1ccc(Cl)cc1)Oc1ccc(Cl)cc1,-13%,16%,3.55%,-10%,4%,16.7%,0%,25%,14.3%,-2,36%,16.9%,-1%,-23%,18.3%,6%,12%,17.1%
CC1C(c2ccc(Cl)cc2)c2cc3c(cc2OC1N1CCOCC1)OCO3 (stereo not given),-19%,6%,48.4%,-30%,-7%,58.4%,-24%,-4%,82.2% (active),-27,5%,90% (active),-29%,-24%,91.3% (active),-39%,8%,59.4%
COC(C)(C)[C@@H]1CCCN1C1=C(C)C(=O)OC1,97% (active),99% (active),46.6%,85% (active),99% (active),69.3%,61%,99% (active),78.5% (active),43,99% (active),24.6%,89% (active),99% (active),46.6%,90% (active),99% (active),75.8% (active)
CN(C)CC1(C)CC/C(=C\c2ccc(Cl)cc2)C1=O (stereo not given),3%,28%,62%,-14%,16%,38.2%,7%,39%,67.7%,10,36%,52.5%,15%,65%,35.4%,9%,57%,71.1% (active)
c1ccc(-c2c3ccccc3cc3ccc4ccccc4c23)nc1,8%,48%,78.7% (active),-6%,40%,52.9%,0%,-42%,62.3%,10,45%,49.5%,3%,71% (active),71% (active),-8%,43%,81.2% (active)
Cc1c(O)/c(=C\O)c2nc3c(=O)ccc(C(=O)NCCN(C)C)c3[nH]c2c1=O,29%,97% (active),57.5%,14%,70% (active),98.2% (active),33%,97% (active),56%,-10,94% (active),98.2% (active),19%,96% (active),98.3% (active),34%,96% (active),45.1%
[CH3][Sn]1([CH3])[O]C(=O)CCN=Cc2c(ccc3ccccc23)[O][Sn]([CH3])([CH3])[O]C(=O)CCN=Cc2c(ccc3ccccc23)[O]1,57%,98% (active),90.6% (active),61%,99% (active),92.8% (active),82% (active),99% (active),93% (active),24,99% (active),91.7% (active),84% (active),98% (active),92.3% (active),93% (active),99% (active),89.8% (active)
CCCCNC(=S)NC1OC(CO)C(O)C(O)C1O (stereo not given),2%,7%,99.3% (active),2%,10%,99.4% (active),-1%,0%,99.5% (active),-4,-3%,99% (active),-4%,-4%,99.2% (active),-1%,20%,99% (active)
CCOc1ccc2nc(C)cc(C)c2c1,-1%,75% (active),26.6%,-23%,31%,-13.4%,-7%,60%,-0.25%,1,2%,34.5%,-8%,63%,-17.2%,-4%,63%,38.6%
C=CNC(=O)Oc1ccccc1,-128%,-156%,-9.95%,-35%,-59%,30.2%,-47%,-62%,12.7%,-57,-73%,44%,-64%,-81%,-3%,-121%,-130%,6.25%
